According to the supplement of paper PMC11219838:
Unmarked numbers belong to inactive results.

Assays:
Conditions in all cases: 60 µM; 5 days; temperature: 20 °C
Meloidogyne hapla J2 = test: proportion of mobile M. hapla J2 relative to DMSO control (fraction of DMSO control); higher = more viable, less nematicidal, active = 0.7 or less
Method in brief: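 Two biological replicates were run and averaged, each on 96-well plates in which about 25 M. hapla J2 sat in distilled water per well. Compound was pinned in to give 60 µM final and 0.6% v/v DMSO, and the sealed plates were shaken at 200 rpm and 20 °C for 5 days before 2 µL 1 M NaOH was added. Mobility was scored microscopically and divided by the mean from the plate's DMSO-only wells, of which there were eight.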

[1] = tested on: Caenorhabditis elegans dauer (daf-2(e1370)); test: proportion of mobile C. elegans dauer larvae relative to DMSO control (fraction of DMSO control); higher = more viable, less nematicidal, active = 0.63 or less; extreme values may be limits of the assay
Method in brief: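 Synchronized C. elegans daf-2(e1370) larvae were held at 25 °C for 48 h on MYOB plates with E. coli OP50 to form dauers, and about 20 dauers were added per 96-well well in liquid NGM. Compound was pinned to 60 µM final (0.6% v/v DMSO), and sealed plates were shaken at 200 rpm for 5 days at 20 °C. The proportion of mobile worms was scored under a dissection microscope relative to DMSO controls and averaged over two biological replicates.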

Ditylenchus dipsaci = test: proportion of mobile D. dipsaci (mixed stage) relative to DMSO control (fraction of DMSO control); higher = more viable, less nematicidal, active = 0.86 or less; extreme values may be limits of the assay
Method in brief: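 The worms, D. dipsaci raised on pea plants in Gamborg B-5 agar, were recovered through a filter funnel into water. Each well of a 96-well plate then held about 20 of them in distilled water plus pinned compound at 60 µM final (0.6% v/v DMSO), and the sealed plates were shaken at 200 rpm at 20 °C for 5 days. Following addition of 2 µL 1 M NaOH, mobile worms were counted by microscopy, and mobility was expressed against DMSO controls as the average of two biological replicates.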

Compound	proportion of mobile M. hapla J2 (Meloidogyne hapla J2)	proportion of mobile C. elegans dauer larvae [1]	proportion of mobile D. dipsaci (Ditylenchus dipsaci)
COc1ccc(-c2nnc(SCC(=O)Nc3ccccc3C(C)C)o2)cc1	0.877	1	1
Cc1ccccc1OCc1nc(-c2ccc(Cl)cc2)no1	1.04	1	1
COc1cccc(OCc2nc(-c3cccc(C)c3)no2)c1	0.866	1	1
Clc1ccc(-c2noc(-c3ccc4c(c3)OCCO4)n2)cc1	1.02	1	1
O=C(Nc1ccccc1-c1nc(-c2ccncc2)no1)c1ccccc1Cl	0.979	1	1
c1ccc(OCc2nc(-c3cccs3)no2)cc1	0.652 (active)	0.0278 (active)	1
CC(C)C(=O)Nc1ccccc1-c1nc(-c2ccccn2)no1	0.995	1	1
Cc1ccc(-c2noc(COc3ccccc3C)n2)cc1	1.01	1	1
Cc1ncc2c(c1-c1noc(-c3ccccc3)n1)CCC2	0.921	0.929	1
CC(C)CCC(=O)Nc1ccccc1-c1nc(-c2ccncc2)no1	0.977	1	1
Clc1ccc(CSc2nnc(-c3ccccn3)o2)cc1	0.835	1	1
Cc1ccc(-c2noc(-c3ccc(Br)cc3)n2)cc1	1.05	1	1
COc1ccc(-c2nnc(SCc3ccccc3)o2)cc1	0.96	1	1
CCCc1nnc(SCc2nnc(-c3ccccc3)o2)o1	1.03	1	1
CCC(=O)Nc1ccccc1-c1nc(-c2cccnc2)no1	1.02	1	1
Cc1cccc(OCc2nc(-c3ccccc3)no2)c1	1.04	1	1
Cn1cc(C(=O)CSc2nnc(-c3cccc(Cl)c3)o2)c2ccccc21	0.999	1	1

Compound	proportion of mobile M. hapla J2 (Meloidogyne hapla J2)	proportion of mobile C. elegans dauer larvae [1]	proportion of mobile D. dipsaci (Ditylenchus dipsaci)
Cc1cc(OCc2nc(-c3cccnc3)no2)c(C)cc1Br	0.771	1	1
Cc1ccccc1-c1noc(CSc2nc3ccccc3[nH]2)n1	0.918	1	1
COc1ccc(-c2nnc(SCc3ccccc3C)o2)cc1	0.942	1	1
Brc1ccc(OCc2nc(-c3ccncc3)no2)cc1	0.995	1	1
Cc1cccc(-c2noc(COc3ccccc3Cl)n2)c1	0.894	1	1
O=S(=O)(CCC(F)=C(F)F)c1ncc(Cl)s1 [fluensulfone]	0.0622 (active)	1	1
Clc1ccc(OCc2nc(-c3ccncc3)no2)cc1	0.749	0.645	1
CCCc1nnc(CSc2nnc(-c3ccc(Cl)cc3)o2)o1	0.983	1	0.812 (active)
Clc1ccc(OCc2nc(-c3cccnc3)no2)c(Cl)c1	0.998	1	1
c1ccc2cc(-c3nc(-c4ccncc4)no3)ccc2c1	0.994	1	1
CCOC(=O)c1ccc(NC(=O)c2ccccc2-c2nc(-c3cccc(C)c3)no2)cc1	0.777	1	1
N#Cc1ccc(OCc2nc(-c3cccs3)no2)cc1	0.908	1	1
Cc1ccc(-c2nc(C3CCCCC3)no2)cc1	1.01	1	1
Cc1ccccc1-c1nnc(SCc2ccccc2)o1	0.986	1	1
Cc1ccccc1-c1noc(-c2cccc(Br)c2)n1	1.04	1	1
Cc1cccc(-c2noc(-c3cccc(Br)c3)n2)c1	0.87	1	1
Cc1cccc(-c2noc(-c3ccc4c(c3)OCO4)n2)c1	0.974	1	1
